Tests used:
Assay in all cases: SPOT peptide array binding signal intensity (averaged, normalized) (arbitrary units (background-subtracted, floor 0; scale differs between SH3 domains)); higher = stronger binding of the SH3 domain to the peptide
[1] = molecular target: AgAbp1
Summary of the method: (§1)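 GST-fused SH3 domains from four yeast species were expressed in E. coli BL21(DE3), purified on glutathione Sepharose and incubated at 10 μg/ml overnight at 4°C in TBS-based blocking buffer on cellulose membranes carrying synthetic 15-mer peptides, with cysteines replaced by serines. Bound protein was detected with anti-GST antibody, an HRP anti-mouse secondary and luminol, then imaged and quantified with Genespotter. Binding signal is the normalized, background-subtracted spot intensity averaged over replicates, in arbitrary units that differ between domains.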

[2] = molecular target: AgBbc1
Summary of the method: as §1

[3] = molecular target: AgBem1-D1
Summary of the method: as §1

[4] = molecular target: AgBzz1-D1
Summary of the method: as §1

[5] = molecular target: AgBzz1-D2
Summary of the method: as §1

[6] = molecular target: AgCyk3
Summary of the method: as §1

[7] = molecular target: AgFus1
Summary of the method: as §1

[8] = molecular target: AgHof1
Summary of the method: as §1

[9] = molecular target: AgHse1
Summary of the method: as §1

[10] = molecular target: AgLsb1
Summary of the method: as §1

[11] = molecular target: AgLsb4
Summary of the method: as §1

[12] = molecular target: AgMyo5
Summary of the method: as §1

[13] = molecular target: AgNbp2
Summary of the method: as §1

[14] = molecular target: AgRvs167
Summary of the method: as §1

[15] = molecular target: AgSho1
Summary of the method: as §1

[16] = molecular target: AgSla1-D1-D2
Summary of the method: as §1

[17] = molecular target: AgSla1-D3
Summary of the method: as §1

[18] = molecular target: CaAbp1-D1
Summary of the method: as §1

[19] = molecular target: CaAbp1-D2
Summary of the method: as §1

[20] = molecular target: CaBbc1
Summary of the method: as §1

[21] = molecular target: CaBem1-D1
Summary of the method: as §1

[22] = molecular target: CaBzz1-D1
Summary of the method: as §1

[23] = molecular target: CaBzz1-D2
Summary of the method: as §1

[24] = molecular target: CaCyk3
Summary of the method: as §1

[25] = molecular target: CaFus1
Summary of the method: as §1

[26] = molecular target: CaHof1
Summary of the method: as §1

[27] = molecular target: CaHse1
Summary of the method: as §1

[28] = molecular target: CaLsb1
Summary of the method: as §1

[29] = molecular target: CaLsb4
Summary of the method: as §1

[30] = molecular target: CaMyo5
Summary of the method: as §1

[31] = molecular target: CaNbp2
Summary of the method: as §1

[32] = molecular target: CaRvs167
Summary of the method: as §1

[33] = molecular target: CaRvs167-3
Summary of the method: as §1

[34] = molecular target: CaSho1
Summary of the method: as §1

[35] = molecular target: CaSla1-D1-D2
Summary of the method: as §1

[36] = molecular target: CaSla1-D3
Summary of the method: as §1

[37] = molecular target: ScAbp1
Summary of the method: as §1

[38] = molecular target: ScBbc1
Summary of the method: as §1

[39] = molecular target: ScBem1-D1
Summary of the method: as §1

[40] = molecular target: ScBzz1-D1
Summary of the method: as §1

[41] = molecular target: ScBzz1-D2
Summary of the method: as §1

[42] = molecular target: ScCyk3
Summary of the method: as §1

[43] = molecular target: ScFus1
Summary of the method: as §1

[44] = molecular target: ScHof1
Summary of the method: as §1

[45] = molecular target: ScHse1
Summary of the method: as §1

[46] = molecular target: ScLsb1
Summary of the method: as §1

[47] = molecular target: ScLsb2
Summary of the method: as §1

[48] = molecular target: ScLsb3
Summary of the method: as §1

[49] = molecular target: ScLsb4
Summary of the method: as §1

[50] = molecular target: ScMyo3
Summary of the method: as §1

[51] = molecular target: ScMyo5
Summary of the method: as §1

[52] = molecular target: ScNbp2
Summary of the method: as §1

[53] = molecular target: ScPex13
Summary of the method: as §1

[54] = molecular target: ScRvs167
Summary of the method: as §1

[55] = molecular target: ScSho1
Summary of the method: as §1

[56] = molecular target: ScSla1-D1-D2
Summary of the method: as §1

[57] = molecular target: ScSla1-D3
Summary of the method: as §1

[58] = molecular target: SpAbp1-D1
Summary of the method: as §1

[59] = molecular target: SpBbc1
Summary of the method: as §1

[60] = molecular target: SpBzz1-D1
Summary of the method: as §1

[61] = molecular target: SpBzz1-D2
Summary of the method: as §1

[62] = molecular target: SpCyk3
Summary of the method: as §1

[63] = molecular target: SpHof1
Summary of the method: as §1

[64] = molecular target: SpHof1-2
Summary of the method: as §1

[65] = molecular target: SpHof1-3
Summary of the method: as §1

[66] = molecular target: SpHse1
Summary of the method: as §1

[67] = molecular target: SpLsb1
Summary of the method: as §1

[68] = molecular target: SpLsb4
Summary of the method: as §1

[69] = molecular target: SpMyo1
Summary of the method: as §1

[70] = molecular target: SpNbp2
Summary of the method: as §1

[71] = molecular target: SpPex13
Summary of the method: as §1

[72] = molecular target: SpRvs167
Summary of the method: as §1

[73] = molecular target: SpSla1-D1-D2
Summary of the method: as §1

[74] = molecular target: SpSla1-D3
Summary of the method: as §1

Binder: KDKKTKPTPPPKPSH
- SPOT peptide array binding signal intensity [1]: 494
- SPOT peptide array binding signal intensity [2]: 26.8
- SPOT peptide array binding signal intensity [3]: 60.5
- SPOT peptide array binding signal intensity [4]: 42
- SPOT peptide array binding signal intensity [5]: 48
- SPOT peptide array binding signal intensity [6]: ≤ 0
- SPOT peptide array binding signal intensity [7]: ≤ 0
- SPOT peptide array binding signal intensity [8]: 19.5
- SPOT peptide array binding signal intensity [9]: 29
- SPOT peptide array binding signal intensity [10]: ≤ 0
- SPOT peptide array binding signal intensity [11]: ≤ 0
- SPOT peptide array binding signal intensity [12]: ≤ 0
- SPOT peptide array binding signal intensity [13]: ≤ 0
- SPOT peptide array binding signal intensity [14]: 1.5
- SPOT peptide array binding signal intensity [15]: 34.5
- SPOT peptide array binding signal intensity [16]: 7
- SPOT peptide array binding signal intensity [17]: 4
- SPOT peptide array binding signal intensity [18]: 275
- SPOT peptide array binding signal intensity [19]: 226
- SPOT peptide array binding signal intensity [20]: 132
- SPOT peptide array binding signal intensity [21]: 0.5
- SPOT peptide array binding signal intensity [22]: 1220
- SPOT peptide array binding signal intensity [23]: 715
- SPOT peptide array binding signal intensity [24]: ≤ 0
- SPOT peptide array binding signal intensity [25]: ≤ 0
- SPOT peptide array binding signal intensity [26]: 1.5
- SPOT peptide array binding signal intensity [27]: 2
- SPOT peptide array binding signal intensity [28]: 1
- SPOT peptide array binding signal intensity [29]: ≤ 0
- SPOT peptide array binding signal intensity [30]: 2.25
- SPOT peptide array binding signal intensity [31]: 0.5
- SPOT peptide array binding signal intensity [32]: 1.5
- SPOT peptide array binding signal intensity [33]: 4.5
- SPOT peptide array binding signal intensity [34]: 6
- SPOT peptide array binding signal intensity [35]: 10
- SPOT peptide array binding signal intensity [36]: 2
- SPOT peptide array binding signal intensity [37]: 735
- SPOT peptide array binding signal intensity [38]: ≤ 0
- SPOT peptide array binding signal intensity [39]: 9
- SPOT peptide array binding signal intensity [40]: ≤ 0
- SPOT peptide array binding signal intensity [41]: 79
- SPOT peptide array binding signal intensity [42]: 1
- SPOT peptide array binding signal intensity [43]: 31
- SPOT peptide array binding signal intensity [44]: 1.75
- SPOT peptide array binding signal intensity [45]: 38
- SPOT peptide array binding signal intensity [46]: ≤ 0
- SPOT peptide array binding signal intensity [47]: ≤ 0
- SPOT peptide array binding signal intensity [48]: 328
- SPOT peptide array binding signal intensity [49]: ≤ 0
- SPOT peptide array binding signal intensity [50]: ≤ 0
- SPOT peptide array binding signal intensity [51]: ≤ 0
- SPOT peptide array binding signal intensity [52]: 17
- SPOT peptide array binding signal intensity [53]: ≤ 0
- SPOT peptide array binding signal intensity [54]: 1.17
- SPOT peptide array binding signal intensity [55]: 334
- SPOT peptide array binding signal intensity [56]: 9
- SPOT peptide array binding signal intensity [57]: 5
- SPOT peptide array binding signal intensity [58]: 148
- SPOT peptide array binding signal intensity [59]: 3.75
- SPOT peptide array binding signal intensity [60]: 26.5
- SPOT peptide array binding signal intensity [61]: ≤ 0
- SPOT peptide array binding signal intensity [62]: ≤ 0
- SPOT peptide array binding signal intensity [63]: 5.5
- SPOT peptide array binding signal intensity [64]: 5.5
- SPOT peptide array binding signal intensity [65]: 67.8
- SPOT peptide array binding signal intensity [66]: 9.25
- SPOT peptide array binding signal intensity [67]: 70.5
- SPOT peptide array binding signal intensity [68]: ≤ 0
- SPOT peptide array binding signal intensity [69]: 2
- SPOT peptide array binding signal intensity [70]: 31
- SPOT peptide array binding signal intensity [71]: 9
- SPOT peptide array binding signal intensity [72]: 2
- SPOT peptide array binding signal intensity [73]: 1.5
- SPOT peptide array binding signal intensity [74]: ≤ 0

Binder: VRVKKRPLIRPLNSS
- SPOT peptide array binding signal intensity [1]: 450
- SPOT peptide array binding signal intensity [2]: 184
- SPOT peptide array binding signal intensity [3]: 244
- SPOT peptide array binding signal intensity [4]: 6.5
- SPOT peptide array binding signal intensity [5]: 215
- SPOT peptide array binding signal intensity [6]: 6
- SPOT peptide array binding signal intensity [7]: 223
- SPOT peptide array binding signal intensity [8]: 48.5
- SPOT peptide array binding signal intensity [9]: 646
- SPOT peptide array binding signal intensity [10]: 2.5
- SPOT peptide array binding signal intensity [11]: 81
- SPOT peptide array binding signal intensity [12]: 0.5
- SPOT peptide array binding signal intensity [13]: 220
- SPOT peptide array binding signal intensity [14]: 2.33
- SPOT peptide array binding signal intensity [15]: 53
- SPOT peptide array binding signal intensity [16]: 442
- SPOT peptide array binding signal intensity [17]: 12.8
- SPOT peptide array binding signal intensity [18]: 1520
- SPOT peptide array binding signal intensity [19]: 1190
- SPOT peptide array binding signal intensity [20]: 278
- SPOT peptide array binding signal intensity [21]: 378
- SPOT peptide array binding signal intensity [22]: 153
- SPOT peptide array binding signal intensity [23]: 101
- SPOT peptide array binding signal intensity [24]: 132
- SPOT peptide array binding signal intensity [25]: 381
- SPOT peptide array binding signal intensity [26]: 1
- SPOT peptide array binding signal intensity [27]: 15
- SPOT peptide array binding signal intensity [28]: 2
- SPOT peptide array binding signal intensity [29]: 104
- SPOT peptide array binding signal intensity [30]: 1.5
